ATXN2 expr inh = ATXN2 expression inhibition; Potency, µM (top dose mostly 57 µM), for inactives: top-dose activity change, negative = inhibition, actives largely listed as inhibitors; HEK-293 ATXN2-luciferase reporter, luminescence, 24 h; hit rate 0.72% among 360,000; further: on the % scale 0 is the no-effect control and ±100 the full control effect; nearly all actives have a fitted effect of over 55% in size
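ATXN2-luciferase reporter cells (luciferase flanked by upstream and downstream ATXN2 gene portions) were treated 24 h at 37 °C with compounds at up to 57 uM. SteadyGlo luminescence gave expression; GF-AFC fluorescence gave viability.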
HepG2 tox-1 = HepG2 cytotoxicity, counter-screen for TGF-b inhibitors; HepG2 CAGA-GFP viability, ATP luminescence, 18 h; Potency, µM (doses to about 46.1 µM), inactives show at the highest dose activity change, negative = cytotoxicity, usual class: cytotoxic; hit rate 0.76% among 410,000
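CellTiter-Glo luminescence gave cytotoxicity after 18 hours at 37 degrees C. The cells were HepG2 CAGA-GFP in 1% FBS DMEM, stimulated with 500 pg/mL TGF-beta after compound addition. %Activity was normalised to no-cell wells (complete cell-killing) and DMSO (no toxicity), and curves were fitted and classified.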
Apoferritin bind = binds horse apoferritin like a general anesthetic | P02791 | apoferritin/1-aminoanthracene competitive binding, fluorescence | Potency, µM (doses to about 77.5 µM), inactives show top-dose activity change, negative = displacement, most hits filed as inhibitors | hit rate 0.074% among 350,000 | AID 485281; further: on the % scale 0 is the no-effect control and ±100 the full control effect; nearly all actives have a fitted effect of over 20% in size
Target sequence (P02791 2-175 limits assumed): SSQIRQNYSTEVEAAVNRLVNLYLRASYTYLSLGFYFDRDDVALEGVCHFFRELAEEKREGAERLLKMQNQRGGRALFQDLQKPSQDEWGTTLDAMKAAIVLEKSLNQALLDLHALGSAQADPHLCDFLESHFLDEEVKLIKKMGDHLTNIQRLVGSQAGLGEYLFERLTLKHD
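Read-out: endpoint 1-AMA fluorescence, excitation 380 nm and emission 535 nm, after compounds sit 10 min at room temperature with 10 uM horse-spleen apoferritin in 50% saturated 1-AMA/PBS. Values come from four-parameter Hill fits.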
S2 tox = viability counter-screen for ATXN expression inhibitors; hit rate 0.49% among 400,000; AID 651635; Potency, µM (series often up to 56.7 µM), most hits filed as cytotoxic; S2 cells (HEK-293 line with an ATXN2-luciferase reporter) viability, CellTiter-Fluor protease fluorescence, 24 h; further: nearly all actives have a fitted effect of over 40% in size
TGFb inhibitor = blocks TGF-b signaling; HepG2 CAGA-GFP TGF-b/SMAD3 reporter, GFP fluorescence, 18 h; TGF-beta stimulated, 500 pg/mL final; Potency, µM (series often up to 46.1 µM), for inactives: at the top dose activity, negative = inhibition, actives largely listed as inhibitors; hit rate 1.2% among 410,000; further: on the % scale 0 is the no-effect control and ±100 the full control effect; nearly all actives have a fitted effect of over 65% in size
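GFP signal (ex488/em500-530) from TGF-beta-stimulated HEPG2 CAGA-GFP cells, 500 pg/mL final, 18 h at 37 degrees C in DMEM plus 1% FBS, normalized to unstimulated and DMSO-stimulated controls.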
TGFb CAGA inh = confirmation of TGF-b signaling inhibitors in HepG2 reporter cells | HepG2 CAGA-GFP TGF-b reporter, GFP fluorescence, 18 h; cells stimulated with TGF-beta, 500 pg/mL | hit rate 63% among 1,600 | Potency, µM (series often up to 46.1 µM), for inactives: at the top dose activity, negative = inhibition, usual class: inhibitors | shares compounds with TGFb inhibitor; further: on the % scale 0 is the no-effect control and ±100 the full control effect; nearly all actives have a fitted effect of over 65% in size
HepG2 tox-2 = counter-screen for TGF-b inhibitors: cytotoxicity in HepG2 cells; shares compounds with TGFb inhibitor; HepG2 CAGA-GFP viability, ATP luminescence, 18 h; cells stimulated with TGF-beta, 500 pg/mL; Potency, µM (highest dose often 46.1 µM), for inactives: at the top dose activity, negative = cytotoxicity, actives largely listed as inhibitors; hit rate 27% among 1,600; further: on the % scale 0 is the no-effect control and ±100 the full control effect; nearly all actives have a fitted effect of over 70% in size
CCL64 TGFb inh = TGF-b inhibition, CCL64 orthogonal assay; shares compounds with TGFb inhibitor; CCL64 CAGA-GFP reporter, TGF-b stimulated, GFP fluorescence, 18 h; Potency, µM (series often up to 46.1 µM), for the others: at the highest dose activity, negative = inhibition, most hits filed as inhibitors; hit rate 41% among 1,600; AID 720536; further: nearly all actives have a fitted effect of over 65% in size
TGFb COP inh = validation of TGF-b inhibitors in HepG2 COP promoter reporter | shares compounds with TGFb inhibitor | HepG2 COP-GFP TGF-b reporter, GFP fluorescence, 18 h; cells stimulated by added recombinant TGF-beta | Potency, µM (titrated, usually from 46.1 µM), inactives show at the highest dose activity, negative = inhibition, usual class: inhibitors | hit rate 3% among 1,600; further: nearly all actives have a fitted effect of over 70% in size
* hit, by the source's call; i = inactive; ? = inconclusive; / = not tested or not shown. This is a sample that favours compounds with a hit; in the whole collection about 2.4% have one here. The call rests on the fitted dose curve; in most records, active means well fitted curve in the direction sought with a large enough effect; inconclusive means small, poorly fitted or top-dose-only effect, or another doubt; inactive means no such curve, though single readings can be large; an effect the other way counts as inactive or inconclusive. Potency means the concentration at half of the fitted maximal effect.

SMILES | ATXN2 expr inh | HepG2 tox-1 | Apoferritin bind | S2 tox | TGFb inhibitor | TGFb CAGA inh | HepG2 tox-2 | CCL64 TGFb inh | TGFb COP inh
Cc1ccc(C2=Nc3ccc(Cl)cc3OC2)cc1 | 38% | / | / | / | / | / | / | / | /
O=C(c1ccc(Cl)cc1)C(CN1CCCC1)c1ccccc1 (stereo not given) | / | -115% | ? | / | 7.9µM* | 3.7µM* | 8.2µM* | 2.6µM* | ?
Cc1noc(C)c1S(=O)(=O)Nc1ccc2c(c1)C(=O)N([C@@H](C)CO)C[C@H](C)[C@@H](CN(C)Cc1ccc(C(F)(F)F)cc1)OCCCC[C@H](C)O2 | ? | -47% | / | / | 10µM* | ? | ? | 33µM* | 68%
COc1cccc(NC(=O)c2nnn(Cc3ccc(OC)c(Br)c3)c2N)c1 | -17% | -33% | ? | i | ? | / | / | / | /
CC(NC(=O)C1CCCN1S(=O)(=O)c1ccc2c(c1)n(C)c(=O)c(=O)n2C)c1ccccc1 (stereo not given) | -1% | -29% | -14% | i | -2% | / | / | / | /
CC1(C(=O)NCc2ccc3c(c2)OCO3)CCN1Cc1csc2ccccc12 (stereo not given) | ? | -34% | / | i | 11µM* | 16µM* | 23µM* | 3.7µM* | 44%
O=[N+]([O-])c1c(Nc2ccccn2)cc(Cl)c2nonc12 | 28µM* | -91% | -10% | ? | 3.2µM* | 4.6µM* | 4.6µM* | 4.6µM* | 5.2µM*
CCCCc1ccc(NC(=S)Nc2ccc(Nc3ccc(OC)cc3)cc2)cc1 | -6% | -9% | -24% | i | 8.9µM* | 23µM* | ? | ? | 46%
CCC1CCCCC1 | / | / | -2% | / | / | / | / | / | /
O=C1N[C@@H](Cc2c[nH]c3ccccc23)COC(=O)[C@@H](Cc2ccc(F)cc2)CC/C=C/C[C@@H]1CC(=O)N(CCO)Cc1ccccc1 | ? | -2% | / | ? | 8.9µM* | 5.8µM* | -8% | ? | 21%
C=CCNCCOCCOc1ccc(Cl)cc1C(C)(C)C | -37% | -39% | -7% | ? | ? | / | / | / | /
COc1ccc(-c2cc(-c3ccccc3O)[nH]n2)cc1 | 116% | -14% | ? | i | 10µM* | ? | ? | ? | 44%
CCCCCCCCCCOC(=O)Cn1c(COc2cccc(C)c2)[n+](C)c2ccccc21 | -35% | -93% | ? | i | ? | / | / | / | /

Assay outcomes from PubChem.
